# From PubChem BioAssay (NCATS)
# Records with an inconclusive call do not appear. Entries that show only a call come without a potency. A number with no mark means an inactive call. Calls of active or inactive are those of the source. Calls come from the whole dose curve; as a rule, active = well fitted inhibition curve with a large enough effect; inconclusive = small, poorly fitted or top-dose-only effect; inactive = no such curve, though single readings can be large or run the other way.
# Assays:
# [1] = test system: Zika virus NS2B-NS3 protease (unlinked complex); assay: Primary screen GU Rhodamine qHTS for Zika virus inhibitors: Unlinked NS2B-NS3 protease assay (AID 1347159); conditions: Recombinant ZIKV NS2B-NS3 protease, Rhodamine110 substrate fluorescence; series mostly up to 107 µM; note: nearly all actives have a fitted effect of over 60% in size
# Summary of the method: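 Compounds, tested up to 114 microM, were incubated for 15 minutes with 25 nM unlinked NS2B-NS3 protease at pH 8.0. Cleavage of 1.5 microM Rhodamine110 substrate was then followed by fluorescence for 15 minutes.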
# [2] = test system: Zika virus NS2B-NS3 protease (linked construct); assay: Primary screen NINDS Rhodamine qHTS for Zika virus inhibitors (AID 1347160); conditions: purified NS2B-NS3 protease, Rhodamine110 substrate fluorescence; series mostly up to 57.1 µM; note: nearly all actives have a fitted effect of over 55% in size
# Summary of the method: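 Percent inhibition, normalized to uninhibited and enzyme-free controls, is fitted to a 4-parameter Hill equation. Fluorescence change comes from a 15-min cleavage of 1.5 microM bis-peptide Rhodamine110 substrate by 25 nM linked NS2B-NS3 at room temperature.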
Structure (SMILES),Potency [1],Potency [2],"activity change, negative = inhibition [1]","activity change, negative = inhibition [2]"
COC(=O)c1ccnc(-c2cc(C(=O)NCCc3ccccc3)ccn2)c1,inactive,inactive,–,–
COc1cc2ncnc(Nc3cccc(O)c3)c2cc1OC,inactive,inactive,–,–
C[C@@]12C[C@]3(O)O[C@H](O1)[C@]1(COC(=O)c4ccccc4)[C@H]3C[C@@]12O[C@@H]1O[C@H](CO)[C@@H](O)[C@H](O)[C@H]1O,inactive,inactive,–,–
COc1cc(N)c(Cl)cc1C(=O)NC[C@@H]1CCN2CCC[C@@H]12,inactive,inactive,–,–
O=C1CCC(=O)N(O)CCCCCNC(=O)CCC(=O)N(O)CCOCCNC(=O)CCC(=O)N(O)CCCCCN1,inactive,inactive,–,–
C[C@@H]1O[C@@H](O[C@H]2[C@H](O[C@H]3CC[C@@]4(C)C(CC[C@]5(C)C4CC=C4[C@@H]6CC(C)(C)CC[C@]6(C(=O)O[C@@H]6OC[C@H](O)[C@H](O)[C@H]6O[C@@H]6O[C@@H](C)[C@H](O[C@@H]7O[C@H](CO)[C@@H](O)[C@H](O)[C@H]7O)[C@H](O)[C@H]6O)[C@H](O)C[C@]45C)C3(C)C)O[C@H](CO)[C@@H](O[C@@H]3OC[C@@H](O)[C@H](O)[C@H]3O)[C@@H]2O)[C@H](O)[C@H](O)[C@H]1O (some centres not stated),–,–,-6.95% [at 19.1 µM],-3.53% [at 10.7 µM]
NC1CCC(Nc2cc(-c3cccc(NCc4cccc(F)c4)n3)c(Cl)cn2)CC1 (configuration not stated),inactive,inactive,–,–
CC(C)=CCC(O)/C(C)=C/CO[C@@H]1O[C@H](CO)[C@@H](O)[C@H](O)[C@H]1O (some centres not stated),inactive,inactive,–,–
C[C@@H]1COCCN1c1cc(C2(S(C)(=O)=O)CC2)nc(-c2cccc3[nH]ccc23)n1,inactive,inactive,–,–
C[C@H](N)C(=O)N[C@@H](Cc1ccc(O)cc1)C(=O)N1CCC[C@H]1C(=O)NCC(=O)N[C@@H](CCCCN)C(=O)N[C@@H](Cc1ccccc1)C(N)=O,–,–,124% [at 19.1 µM],9.61% [at 10.7 µM]
CC(C)[C@@](C)(O)[C@@H]1CN(c2nc(-c3[nH]nc4ncccc34)c(F)cc2Cl)CCN1,inactive,inactive,–,–
CC1=C(COC2OC(CO)C(O)C(O)C2O)C(C(CO)C(=O)O)CC1 (configuration not stated),inactive,inactive,–,–
CC(=O)OC[C@]12[C@H](OC(C)=O)C(=O)[C@@H]3[C@@H](OC(C)=O)[C@@]14O[C@@]3(C)COC(=O)c1cccnc1[C@@H](C)[C@H](C)C(=O)O[C@@H]([C@H](O)[C@@H]2OC(C)=O)[C@]4(C)O,inactive,inactive,–,–
COC(=O)c1ccc(OC(CO)C(O)c2ccc(O)c(OC)c2)c(OC)c1 (configuration not stated),inactive,inactive,–,–
C[C@]12C[C@@H](O)[C@@H]3C[C@@]1(O[C@@H]1O[C@H](CO)[C@@H](O)[C@H](O)[C@H]1O)[C@]3(COC(=O)c1ccccc1)C(=O)O2,inactive,inactive,–,–
N#C[C@@H]1CCCN1C(=O)CNC12CC3CC(CC(O)(C3)C1)C2,inactive,inactive,–,–
COC(=O)C1=CO[C@@H](O[C@@H]2O[C@H](CO)[C@@H](O)[C@H](O)[C@H]2O)[C@H]2[C@@H]1C=C[C@@]21C=C([C@H](C)O)C(=O)O1,inactive,inactive,–,–
CN=C(N)NCCCCC/C=C(/C)CC(C)C1OC(=O)C(C)C(O)/C=C/C(C)C(O)CC(O)C(C)C(O)CCC(C)C(O)CC2(O)OC(CC(OC(=O)CC(=O)O)CC(O)CC(O)C(C)C(O)/C(C)=C/CCC1C)CC(O)C2O (configuration not stated),inactive,inactive,–,–
CCC1C(=O)N(C)c2cnc(Nc3ccc(C(=O)NC4CCC(N5CCN(CC6CC6)CC5)CC4)cc3OC)nc2N1C(C)C (configuration not stated),inactive,inactive,–,–
Cc1ccc(S(=O)(=O)n2ccc(-c3c(-c4ccc(Cl)cc4)noc3C)n2)cc1,inactive,inactive,–,–
C[C@H]1C(=O)N2c3ccccc3[C@@]3(O)C[C@@H]4C(=O)N[C@](C)(c5nc6ccccc6c(=O)n54)N1[C@@H]23,inactive,inactive,–,–
COc1cc(C(=O)NC2CCN(C)CC2)c(F)cc1Nc1ncc2c(n1)N(C1CCCC1)CC(F)(F)C(=O)N2C,inactive,inactive,–,–
CC1=C2C(O)C(=O)OC(c3ccoc3)C2(C)CCC1O (configuration not stated),inactive,inactive,–,–
O=C(COc1cccc2c(=O)[nH]ccc12)c1ccccc1,inactive,inactive,–,–
COC(=O)C1(C)c2[nH]c3ccccc3c2CCN1C(=O)CCl (configuration not stated),inactive,inactive,–,–
CC1(CCOC2OC(CO)C(O)C(O)C2O)CCC23OC2(C1)C(O)CC1C(C)(C(=O)O)CCCC13C (configuration not stated),inactive,inactive,–,–
